Data taken from publication PMC13541613, “GHT-SELEX demonstrates unexpectedly high intrinsic sequence specificity and complex DNA binding of many human transcription factors”.

Each sequence was assayed against ZNF721 full-length (Homo sapiens, UniProt Q8TF20-2 1-923) (assay: HT-SELEX; 20 mM HEPES pH 7, 140 mM KCl, 5 mM NaCl, 1 mM K2HPO4, 2 mM MgSO4, 100 uM EGTA, ZnSO4, 0.1% Tween20; room temperature, 1 h; high values mean tight binding). Conditions: protein: ivt; tags: eGFP (N-terminal); dsDNA, one strand shown.
ZNF721 full-length, sequence (Q8TF20 other isoform, or with tags, fused parts or gaps): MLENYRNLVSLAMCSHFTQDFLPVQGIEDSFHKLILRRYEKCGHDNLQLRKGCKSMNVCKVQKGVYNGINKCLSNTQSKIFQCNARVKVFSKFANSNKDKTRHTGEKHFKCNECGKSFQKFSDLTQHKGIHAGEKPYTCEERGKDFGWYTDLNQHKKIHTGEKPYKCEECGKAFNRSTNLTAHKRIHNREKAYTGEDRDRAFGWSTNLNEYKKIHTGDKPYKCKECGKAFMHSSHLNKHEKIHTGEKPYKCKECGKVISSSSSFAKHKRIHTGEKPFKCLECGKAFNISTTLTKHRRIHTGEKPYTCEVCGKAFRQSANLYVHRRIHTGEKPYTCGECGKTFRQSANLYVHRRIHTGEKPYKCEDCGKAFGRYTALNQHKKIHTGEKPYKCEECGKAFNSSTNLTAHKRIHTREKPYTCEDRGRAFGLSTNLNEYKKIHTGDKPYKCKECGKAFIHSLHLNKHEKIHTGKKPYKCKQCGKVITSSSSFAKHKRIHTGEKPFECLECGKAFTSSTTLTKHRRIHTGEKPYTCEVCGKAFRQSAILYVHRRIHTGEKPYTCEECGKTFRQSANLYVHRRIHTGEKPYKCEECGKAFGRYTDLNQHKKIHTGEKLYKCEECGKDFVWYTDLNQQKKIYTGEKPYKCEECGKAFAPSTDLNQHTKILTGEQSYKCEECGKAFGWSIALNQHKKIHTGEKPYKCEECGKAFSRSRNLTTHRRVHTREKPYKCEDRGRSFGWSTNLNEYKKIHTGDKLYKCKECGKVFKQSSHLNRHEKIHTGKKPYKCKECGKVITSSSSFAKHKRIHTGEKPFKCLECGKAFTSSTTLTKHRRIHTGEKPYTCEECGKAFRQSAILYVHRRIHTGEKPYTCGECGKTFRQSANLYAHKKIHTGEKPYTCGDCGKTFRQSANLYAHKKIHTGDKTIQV
How it was run: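 Full-length or DNA-binding-domain forms of a tagged transcription factor were produced in HEK293 lysate or cell-free extract and immobilised on beads. Incubation with a randomized 40-base DNA library ran for 1 h at room temperature in HEPES/KCl low-stringency buffer with Tween20, after which bound DNA was washed, heat-eluted, PCR-amplified over successive cycles and Illumina-sequenced. Binding strength is given as the relative k-mer count in selected reads, higher for tighter binding.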
CCCCAACCAC gave a binding signal of 0.156 relative 10-mer count.
In the case of CCACGCCACC, the binding signal is reported as 0.105 relative 10-mer count.
For CCCCCGCTCC, the binding signal was 0.103 relative 10-mer count.
CACCCCCCAC was tested, and the binding signal was 0.248 relative 10-mer count.
CGAAAAAACA gave a binding signal of 0.153 relative 10-mer count.
GCCCACCCCA was tested, and the binding signal was 0.142 relative 10-mer count.
Sequence CACCCTCCAC has a binding signal of 0.106 relative 10-mer count.
CCACCATCCC was tested, and the binding signal was 0.162 relative 10-mer count.
CCCTGCCCCC gave a binding signal of 0.166 relative 10-mer count.
Work on ACCCACACCC yielded a binding signal of 0.108 relative 10-mer count.
With ACACCACCCC the binding signal was 0.128 relative 10-mer count.
ACCCCACCCT was tested, and the binding signal was 0.104 relative 10-mer count.
With CCTCCCTCCC the binding signal was 0.179 relative 10-mer count.
For AGCCCCACCC, the binding signal was 0.106 relative 10-mer count.
In the case of AAAAAAGCAG, the binding signal is reported as 0.862 relative 10-mer count.
For AAAAAAAGCT, the binding signal was 0.472 relative 10-mer count.
For CCCCCGTCCC, the binding signal was 0.173 relative 10-mer count.
CCCTCCACCC gave a binding signal of 0.321 relative 10-mer count.
For GCCCCACCCA, the binding signal was 0.13 relative 10-mer count.
For ACCCCCCCCC, the binding signal was 0.143 relative 10-mer count.
For GCCCCCCTCC, the binding signal was 0.128 relative 10-mer count.
In the case of AAGCAGCGTA, the binding signal is reported as 0.162 relative 10-mer count.
Work on CCCCCTCCGC yielded a binding signal of 0.124 relative 10-mer count.
Work on GCTTTTTTCA yielded a binding signal of 0.21 relative 10-mer count.
GCCCCCACCC showed a binding signal of 0.19 relative 10-mer count.
CCCGCCACCC was tested, and the binding signal was 0.304 relative 10-mer count.
With ATGGGGTGGG the binding signal was 0.125 relative 10-mer count.
Work on CCACCACCCG yielded a binding signal of 0.131 relative 10-mer count.
For CGCCACCACC, the binding signal was 0.108 relative 10-mer count.
CCACACCCCC gave a binding signal of 0.201 relative 10-mer count.
Work on AAAGAAGCGT yielded a binding signal of 0.12 relative 10-mer count.
CCACCCTCCC was tested, and the binding signal was 0.246 relative 10-mer count.
Sequence CCCCGCCCCG has a binding signal of 0.144 relative 10-mer count.
ACCCTCCCCC showed a binding signal of 0.176 relative 10-mer count.
With AGGGGTGGTG the binding signal was 0.139 relative 10-mer count.
For CACCTCCCCC, the binding signal was 0.188 relative 10-mer count.
Work on CGGAAAAAAG yielded a binding signal of 0.109 relative 10-mer count.
AAAAAGGCAT showed a binding signal of 0.188 relative 10-mer count.
Sequence CCACCGCCAC has a binding signal of 0.12 relative 10-mer count.
CCACCCCCCA was tested, and the binding signal was 0.272 relative 10-mer count.
